Data as given in PubChem BioAssay.
Activity calls are given as the source filed them.

What was measured:
[1] = compounds binding Alexa647 anti-His antibody – biochemical, small-molecule microarray, 635 nm fluorescence, artefact control for SMM control protein annotation, primary screen (AID 1128); settings: higher = more signal;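 note: score merges feature fluorescence with signal-to-noise for each printed compound spot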
[2] = tested on: Human papillomavirus type 1a E7 protein (residues 1-88); experiment: HPV1a E7 small-molecule binders, primary screen, biochemical, small-molecule microarray, residues 1-88, 635 nm (AID 1129); settings: small-molecule microarray binding, fluorescence 635 nm; higher = more signal
[3] = biological target: Focal adhesion kinase 1 (Homo sapiens) (UniProt Q05397); experiment: PTK2 protein binding on printed compound slides – biochemical, small-molecule microarray, 635/667 nm fluorescence, BSA, DTT, primary screen (AID 1130); settings: 635 nm fluorescence, higher = more signal;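 note: composite of spot emission at 667 nm and signal to noise over triplicate slides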
Sequence of Focal adhesion kinase 1 (Homo sapiens) (Q05397 whole entry, looked up): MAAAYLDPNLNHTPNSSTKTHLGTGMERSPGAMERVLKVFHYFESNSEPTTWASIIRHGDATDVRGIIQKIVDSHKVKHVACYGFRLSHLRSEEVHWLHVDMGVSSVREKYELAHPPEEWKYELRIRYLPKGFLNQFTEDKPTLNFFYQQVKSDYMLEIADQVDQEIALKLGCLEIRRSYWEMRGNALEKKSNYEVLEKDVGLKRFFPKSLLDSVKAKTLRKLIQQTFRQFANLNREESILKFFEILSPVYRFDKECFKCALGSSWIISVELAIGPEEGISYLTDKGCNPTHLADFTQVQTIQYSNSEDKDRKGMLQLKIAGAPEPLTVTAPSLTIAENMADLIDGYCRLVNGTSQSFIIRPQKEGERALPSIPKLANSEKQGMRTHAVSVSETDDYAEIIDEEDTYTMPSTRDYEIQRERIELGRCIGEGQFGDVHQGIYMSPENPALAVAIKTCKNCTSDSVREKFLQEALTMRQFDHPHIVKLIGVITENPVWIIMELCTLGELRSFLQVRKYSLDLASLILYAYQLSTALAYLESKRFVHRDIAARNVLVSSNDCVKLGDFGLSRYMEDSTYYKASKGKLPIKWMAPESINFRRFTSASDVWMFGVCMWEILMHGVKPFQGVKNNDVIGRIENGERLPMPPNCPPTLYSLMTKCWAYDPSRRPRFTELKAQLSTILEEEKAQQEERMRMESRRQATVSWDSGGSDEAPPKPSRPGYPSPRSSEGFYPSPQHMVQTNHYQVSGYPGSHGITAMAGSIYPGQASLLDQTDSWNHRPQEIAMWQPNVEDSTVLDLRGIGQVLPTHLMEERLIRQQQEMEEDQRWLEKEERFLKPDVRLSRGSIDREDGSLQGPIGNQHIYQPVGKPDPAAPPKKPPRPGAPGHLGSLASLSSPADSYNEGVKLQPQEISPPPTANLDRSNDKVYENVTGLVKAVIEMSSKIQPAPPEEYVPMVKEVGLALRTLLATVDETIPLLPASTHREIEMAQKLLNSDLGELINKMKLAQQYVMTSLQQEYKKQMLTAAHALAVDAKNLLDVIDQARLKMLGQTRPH

[4] = tested on: Fibrinogen (Alexa647-labelled); experiment: Alexa647-fibrinogen binding to printed small molecules – biochemical, small-molecule microarray, 635/667 nm fluorescence, artefact control for SMM control-protein annotation, profiling panel (AID 1131); settings: fibrinogen-A647 binding fluorescence, higher = more signal;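 note: z-score merges 667 nm fluorescence with per-spot signal-to-noise over triplicate slides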
[5] = biological target: Follistatin (Homo sapiens) (UniProt P19883); experiment: FST protein binding to printed compounds – biochemical, small-molecule microarray, 635/667 nm fluorescence, primary screen (AID 1132); settings: 635 nm fluorescence, higher = more signal
Sequence of Follistatin (Homo sapiens) (P19883 whole entry, looked up): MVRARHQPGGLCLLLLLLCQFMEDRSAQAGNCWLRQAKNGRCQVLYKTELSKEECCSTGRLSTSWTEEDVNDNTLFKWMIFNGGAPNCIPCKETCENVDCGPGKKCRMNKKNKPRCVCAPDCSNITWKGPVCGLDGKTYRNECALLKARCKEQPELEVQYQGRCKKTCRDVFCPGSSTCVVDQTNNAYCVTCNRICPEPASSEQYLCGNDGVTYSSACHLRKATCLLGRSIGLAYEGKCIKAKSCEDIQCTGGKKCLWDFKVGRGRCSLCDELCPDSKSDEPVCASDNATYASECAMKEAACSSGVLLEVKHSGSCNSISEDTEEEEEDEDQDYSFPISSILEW

[6] = biological target: Fibroblast growth factor 2 (Homo sapiens) (UniProt P09038); experiment: basic fibroblast growth factor binding to printed compounds – biochemical, small-molecule microarray, 635/667 nm fluorescence, primary screen (AID 1133); settings: FGF2, fluorescence 635/667, higher = more signal
Sequence of Fibroblast growth factor 2 (Homo sapiens) (P09038 whole entry, looked up): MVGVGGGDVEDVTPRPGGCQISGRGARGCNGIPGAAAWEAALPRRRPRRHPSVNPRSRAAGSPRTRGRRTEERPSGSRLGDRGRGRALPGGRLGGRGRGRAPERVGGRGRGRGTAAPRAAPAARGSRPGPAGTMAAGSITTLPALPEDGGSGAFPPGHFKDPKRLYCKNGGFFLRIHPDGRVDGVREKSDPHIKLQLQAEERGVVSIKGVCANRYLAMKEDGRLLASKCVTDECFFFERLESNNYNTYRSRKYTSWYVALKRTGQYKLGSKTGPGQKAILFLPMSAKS

[7] = JC-1 mitochondrial potential readout, lung cancer cells – cell-based, A549, JC-1 fluorescence, basal, 24 h, 100 nL, profiling panel (AID 1138); settings: higher = more signal;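 note: A549 lung adenocarcinoma cells under basal conditions with no added stimulus; test concentration not given here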
Lefty1 = Lefty1 protein binding to printed compounds – biochemical, small-molecule microarray, 635/667 nm fluorescence, primary screen (AID 1139); settings: fluorescence 635/667, higher = more signal
[8] = tested on: wheat germ agglutinin (Triticum aestivum), Alexa647-labelled; experiment: Alexa647-WGA lectin binding to printed small molecules – biochemical, small-molecule microarray, 635/667 nm fluorescence, artefact control for SMM control-protein annotation, profiling panel (AID 1140); settings: WGA-A647 binding, 635 nm fluorescence, higher = more signal;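 note: score merges 667 nm feature emission with signal to noise over triplicate slides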
[9] = biological target: Luciferin 4-monooxygenase (Photinus pyralis) (UniProt P08659); experiment: inhibition of purified Photinus pyralis luciferase – biochemical, luminescence, purified enzyme, 2006 set, primary screen (AID 1141); settings: purified firefly luciferase, SteadyGlo luminescence, 30 min; higher = more signal, called active from +8 up or from −8 down;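 note: cell-free assay with purified firefly luciferase at 100 ng per well in PBS; test concentration not given here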
Sequence of Luciferin 4-monooxygenase (Photinus pyralis) (P08659 whole entry, looked up): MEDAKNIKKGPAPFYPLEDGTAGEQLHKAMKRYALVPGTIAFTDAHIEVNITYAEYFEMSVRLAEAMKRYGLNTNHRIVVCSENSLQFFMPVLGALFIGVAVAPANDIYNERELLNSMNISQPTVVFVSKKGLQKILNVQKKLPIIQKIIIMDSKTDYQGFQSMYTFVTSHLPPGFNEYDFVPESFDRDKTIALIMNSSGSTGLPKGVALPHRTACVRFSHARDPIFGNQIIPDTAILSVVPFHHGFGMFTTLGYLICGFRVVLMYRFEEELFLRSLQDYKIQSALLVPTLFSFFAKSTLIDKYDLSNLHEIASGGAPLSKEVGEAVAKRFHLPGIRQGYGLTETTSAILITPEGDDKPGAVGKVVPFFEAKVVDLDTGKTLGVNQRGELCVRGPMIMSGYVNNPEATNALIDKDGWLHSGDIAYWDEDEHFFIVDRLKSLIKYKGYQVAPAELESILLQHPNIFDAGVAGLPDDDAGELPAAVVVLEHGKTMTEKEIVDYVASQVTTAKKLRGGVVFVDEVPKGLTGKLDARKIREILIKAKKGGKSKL

| SMILES | composite z-score [1] | composite z-score [2] | composite z-score [3] | composite z-score [4] | composite z-score [5] | composite z-score [6] | z-score [7] | composite z-score (Lefty1) | composite z-score [8] | z-score [9] |
| --- | --- | --- | --- | --- | --- | --- | --- | --- | --- | --- |
| C=C(COC)C(=O)CC[C@@H](OC(=O)c1ccccc1-c1ccccc1C(=O)O)c1ccccc1OCCO | 0.116 | 1.15 | -0.267 | 0.599 | 1.29 | 1.64 | -0.0562 | 0.922 | -0.272 | -6.94 (inactive) |
| C=CCNC(=O)[C@@H]1[C@H]2C(=O)O[C@H](c3ccccc3)[C@H](c3ccccc3)N2[C@H](c2ccc(OCCO)cc2)[C@@]12C(=O)Nc1ccc(C#CC3=CCCCC3)cc12 | 1.15 | 1.23 | 1.08 | 0.972 | 1.1 | 0.582 | -1.56 | 1.11 | 0.898 | -0.806 (inactive) |
| O=C1O[C@H](c2ccccc2)[C@H](c2ccccc2)N2[C@H]1[C@@H](C(=O)O)[C@]1(C(=O)Nc3ccc(C#CC4(O)CCCCCC4)cc31)[C@H]2c1ccccc1OCCO | 1.16 | 1.23 | 0.854 | 0.924 | 0.729 | 0.435 | 0.833 | 0.664 | 1.25 | -3.82 (inactive) |
| CCOC(=O)C1=C[C@@H](C(C)(C)C)N(S(=O)(=O)c2ccc(C)cc2)[C@H]1c1ccc(OC)cc1 | 0.772 | 1.22 | 1.62 | 1.02 | 0.688 | 0.387 | 2.61 | 0.554 | 0.782 | 1.95 (inactive) |
| CC(C)[Si](C#Cc1ccccc1)(O[C@H](c1ccccc1)c1cn(Cc2ccccc2)nn1)C(C)C | 0.409 | 1.11 | 0.188 | 0.588 | 1.11 | 1.3 | -0.485 | -0.0104 | 0.139 | -1.3 (inactive) |
| C=CCOC(=O)[C@@H]1[C@H]2C(=O)O[C@H](c3ccccc3)[C@H](c3ccccc3)N2[C@H](c2ccc(OCCOC(=O)[C@@H]3C[C@@H]4C(=O)N[C@@H](CC(C)C)C(=O)N4[C@@H]3c3ccc(O)cc3)cc2)[C@@]12C(=O)Nc1ccc(I)cc12 | 1.52 | 1.2 | 0.601 | 0.666 | 1.44 | 1.26 | -1.58 | 1.44 | 0.182 | -0.248 (inactive) |
| COCCOC(=O)N1C(=O)[C@@]2(c3cc(C#CC4=CCCCC4)ccc31)[C@H](C(=O)N1CCCCCCC1)[C@H]1C(=O)O[C@H](c3ccccc3)[C@H](c3ccccc3)N1[C@@H]2c1ccccc1OCCO | 0.316 | 1.19 | 0.391 | 0.461 | 1.42 | 0.679 | -1 | 1.01 | 0.275 | 0.104 (inactive) |
| C=C(C(=O)CC[C@H](OC(=O)c1ccccc1-c1ccccc1C(=O)O)c1ccc(OCCO)cc1)C(C)C | 0.547 | 1.16 | 0.124 | 0.981 | 0.901 | 0.726 | -0.45 | 0.64 | 0.189 | -1.35 (inactive) |
| CCCN1C(=O)[C@@]2(c3ccc([N+](=O)[O-])cc3)CC(=O)N(C3CCCCC3)[C@@H]2c2ccc(CO)cc21 | 0.993 | -0.281 | 0.584 | -0.138 | 1.2 | 1.08 | -0.755 | 0.466 | 0.198 | 0.289 (inactive) |
| COC(=O)C(CC#Cc1ccc2c(c1)[C@]1(C(=O)N2)[C@H](C(=O)N2CCCCCCC2)[C@H]2C(=O)O[C@H](c3ccccc3)[C@H](c3ccccc3)N2[C@@H]1c1ccc(OCCO)cc1)C(=O)OC | 3.39 | 1.32 | 4.91 | 0.943 | 1.49 | 1.6 | -0.949 | 1.79 | 1.77 | 0.035 (inactive) |
| C=C(COC)/C(=C/C[C@@H](OC(C)=O)c1cccc(OCCO)c1)c1cnc2ccccc2c1 | 0.309 | 0.75 | -0.012 | -0.657 | 1.42 | 1.2 | 0.031 | 1.24 | 1.04 | -1.11 (inactive) |
| C=CCNC(=O)[C@H]1[C@@H]2C(=O)O[C@@H](c3ccccc3)[C@@H](c3ccccc3)N2[C@@H](c2ccc(OCCO)cc2)[C@]12C(=O)N(C(=O)OCCOC)c1ccc(C#CCC(C(=O)OC)C(=O)OC)cc12 | 0.302 | 1.2 | 0.227 | 0.94 | 1.27 | 0.252 | -0.933 | 1.27 | 1.26 | -0.515 (inactive) |
| COc1ccc(NN2C(C(O)c3ccc(F)cc3)C=CC3C(=O)N(C4CCCCC4)C(=O)C32)cc1 (stereo not given) | 0.683 | 1.25 | 0.382 | 0.997 | 1.15 | 0.314 | -0.462 | 0.174 | 1.14 | 0.613 (inactive) |
| CC(C)(C)OC(=O)CC[C@@]1(C(N)=O)N=C(c2ccc(OCCCO)cc2)O[C@@H]1c1ccccc1CN=[N+]=[N-] | 3.46 | 1.13 | 0.177 | 0.524 | 1.34 | 1.34 | -0.332 | -0.721 | 0.68 | -1.79 (inactive) |
